In PubChem BioAssay (Tox21) one finds Potency and outcome data, which are given here for 13 compounds.

Results filed as inconclusive are left out. Values without a mark were called inactive. The source made the active and inactive calls. Unless noted, calls follow the shape of the dose curve; as a rule, active = well fitted curve in the direction sought with a large enough effect in the repeat runs; inconclusive = weak or mixed curves; inactive = no such curve, though single readings can be large; an effect the other way counts as inactive or inconclusive.

Experiment [1] in a line: qHTS assay to identify small molecule agonists of the RXR signaling pathway - cell viability counter screen (AID 1159529). Also: nearly all actives have a fitted effect of over 50% in size. Also: potency is read from the fitted curve at half-maximal effect. The procedure, abridged: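 RXR-alpha-UAS-bla HEK 293T cells in medium with 2% charcoal-stripped FBS were pre-incubated 5 hr, then compound-treated 16 hr at 37 C. Viability was read by CellTiter-Glo luminescence in the same wells as the beta-lactamase assay, with tetraoctyl ammonium bromide as positive control.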
(In qHTS, concentration-response curves come from the screen itself.)

Experiment [2] can be described thus: qHTS assay to identify small molecule antagonists of the retinoid acid receptor (RAR) signaling pathway - cell viability counter screen (AID 1159551). Also: nearly all actives have a fitted effect of over 35% in size. The procedure, abridged: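 ATP-based viability, C3RL4 cells, 6 h at 37 C with 1 uM final retinol co-added after compound; luminescence read 30 min post CellTiter-Glo, RT.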
Experiment [3] can be described thus: qHTS assay to identify small molecule antagonists of the estrogen related receptor (ERR) signaling pathway from Tox21 library - cell viability counter screen (AID 1224834). Also: nearly all actives have a fitted effect of over 30% in size. Also: potency is read from the fitted curve at half-maximal effect. The procedure, abridged:
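Compounds in DMSO were pinned onto ERR cells that had been incubated for 6 h, and the plates were held at 37 C for 17.5 h. CellTiter-Fluor reagent was then added and fluorescence was measured after 30 min.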

The target of experiment [4] is Luciferin 4-monooxygenase (Photinus pyralis) (UniProt P08659). The experiment in a line: qHTS assay to identify small molecule inhibitors of firefly luciferase (AID 1224835). Also: nearly all actives have a fitted effect of over 25% in size. Also: potency is read from the fitted curve at half-maximal effect. The essentials:
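Biochemical qHTS: compounds run as interplate titrations against purified firefly enzyme, with D-luciferin and ATP each at its KM concentration. Light output recorded by CCD imaging.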

Experiment [5] in a line: qHTS assay to identify small molecule agonists of the constitutive androstane receptor (CAR) signaling pathway - cell viability counter screen (AID 1224836). Also: nearly all actives have a fitted effect of over 45% in size. Also: potency is read from the fitted curve at half-maximal effect. The essentials:
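HepG2 cells stably carrying hCAR and a CYP2B6-2.2kb reporter; 15-concentration compounds plus PK11195 (final 0.75 uM), 23 hr at 37 C/5% CO2. Viability read by CellTiter-Fluor fluorescence.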

A short description of experiment [6]: qHTS assay to identify small molecule antagonists of the constitutive androstane receptor (CAR) signaling pathway - cell viability counter screen (AID 1224837). Also: nearly all actives have a fitted effect of over 45% in size. Also: potency is read from the fitted curve at half-maximal effect. The procedure, abridged:
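Cells are seeded, rested 4 hr at 37 C/5% CO2, dosed with compound (15-point series) and 50 nM CITCO, incubated a further 23 hr, and then CellTiter-Fluor reagent is added before fluorescence is read. The line is HepG2 with stable hCAR and CYP2B6-2.2kb.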

Experiment [7] concerns the target Nuclear receptor subfamily 1 group I member 3 (Homo sapiens) (UniProt Q14994). The experiment in a line: qHTS assay to identify small molecule antagonists of the constitutive androstane receptor (CAR) signaling pathway (AID 1224838).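 Also: HepG2 cells stably expressing hCAR with CYP2B6 luciferase reporter stimulated by CITCO; nearly all actives have a fitted effect of over 40% in size.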 Also: potency is read from the fitted curve at half-maximal effect. The essentials:
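Luminescence from a CYP2B6-2.2kb promoter reporter in hCAR-expressing HepG2 cells reflects CAR signaling. Cells received compounds at 15 concentrations and 50 nM CITCO (final), then incubated 24 h at 37 C/5% CO2.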

Experiment [8] has the same target. Kind of experiment: qHTS assay to identify small molecule agonists of the constitutive androstane receptor (CAR) signaling pathway (AID 1224839).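 Also: HepG2 cells stably carrying human CAR and a CYP2B6 luciferase reporter; series mostly up to about 92 µM; nearly all actives have a fitted effect of over 15% in size.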 The procedure, abridged:
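HepG2 cells stably co-transfected with hCAR and a CYP2B6-2.2kb luciferase reporter; compounds at 15 concentrations with 0.75 uM PK11195 present. After 24 hr at 37 C, luciferase read by ONE-Glo luminescence.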

Experiment [9] in a line: qHTS assay to identify small molecule antagonists of the estrogen related receptor signaling pathway with the pleiotropic PPARgamma coactivator (PGC) from Tox21 10K library - cell viability counter screen (AID 1224840; active = well fitted cell-killing curve with a large enough effect in the repeat runs, not every such curve was filed as active; also: nearly all actives have a fitted effect of over 40% in size; also: potency is read from the fitted curve at half-maximal effect). The essentials: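 Cell viability is measured by CellTiter-Fluor fluorescence in PGC/ERR cells that receive compounds after a 6-hour attachment period and are then incubated 17.5 hours at 37 C.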

Experiment [10] can be described thus: qHTS assay to identify small molecule antagonists of the estrogen related receptor signaling pathway with the pleiotropic PPARgamma coactivator (PGC) from Tox21 10K library (AID 1224841; call rule not given here; also: actives are mostly falling curves and most rising ones were filed inactive; nearly all actives have a fitted effect of over 50% in size; also: potency is read from the fitted curve at half-maximal effect). The essentials: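 Cells stably carrying the PGC/ERR reporter, seeded at 2,000 per well, received pin-transferred compounds 6 h post-plating. Exposure lasted 18 h at 37 C. Signal: One-Glo luminescence.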

A short description of experiment [11]: qHTS assay to identify small molecule agonists of the estrogen related receptor signaling pathway with the pleiotropic PPARgamma coactivator (PGC) from Tox21 10K library (AID 1224842). Also: nearly all actives have a fitted effect of over 15% in size. The essentials:
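PGC/ERR reporter cell line, 2,000 cells per well, incubated 6 h at 37 C before 23 nL compound in DMSO was added. After 18 h at 37 C, One-Glo luminescence read following 30 min at room temperature.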

The nature of experiment [12]: qHTS assay to identify small molecule agonists of the retinoic acid receptor (RAR) signaling pathway (AID 1159553). Also: potency is read from the fitted curve at half-maximal effect. The procedure, abridged:
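Quantitative high-throughput format: the Tox21 10K library was tested on C3RL4 RARE-luciferase cells for 6 hr at 37 C and 5% CO2, with luminescence measured after a 30 min room-temperature reagent step.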

The nature of experiment [13]: qHTS assay to identify small molecule antagonists of the retinoic acid receptor (RAR) signaling pathway (AID 1159552; also: nearly all actives have a fitted effect of over 50% in size; also: potency is read from the fitted curve at half-maximal effect). The procedure, abridged:
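Retinol signaling pathway inhibitors screened in C3RL4 RARE-luciferase reporter cells seeded overnight at 37 C, then compounds added with 1 uM (final) retinol as pathway substrate. After 6 hr at 37 C, luciferase luminescence read after 30 min at room temperature.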

Experiment [14] in a line: qHTS assay to identify small molecule antagonists of the estrogen related receptor (ERR) signaling pathway - cell viability counter screen (AID 1224818).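 Also: series mostly up to about 46 µM; viability measured after 17.5 h of compound exposure.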 The procedure, abridged:
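Quantitative high-throughput viability counter screen in ERR cells. Compounds (DMSO) incubated 17.5 h at 37 C; read-out was CellTiter-Fluor fluorescence.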

Experiment [15] can be described thus: qHTS assay to identify small molecule antagonists of the estrogen related receptor signaling pathway with the pleiotropic PPARgamma coactivator (PGC) cell viability counter screen (AID 1224822; also: series mostly up to about 46 µM). The essentials: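 Cytotoxicity in the PGC/ERR cell line is assessed with CellTiter-Fluor, read as fluorescence intensity 30 min after reagent addition, following 17.5 h compound treatment at 37 C.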

Chain of Nuclear receptor subfamily 1 group I member 3 (Homo sapiens) (Q14994 whole entry, looked up): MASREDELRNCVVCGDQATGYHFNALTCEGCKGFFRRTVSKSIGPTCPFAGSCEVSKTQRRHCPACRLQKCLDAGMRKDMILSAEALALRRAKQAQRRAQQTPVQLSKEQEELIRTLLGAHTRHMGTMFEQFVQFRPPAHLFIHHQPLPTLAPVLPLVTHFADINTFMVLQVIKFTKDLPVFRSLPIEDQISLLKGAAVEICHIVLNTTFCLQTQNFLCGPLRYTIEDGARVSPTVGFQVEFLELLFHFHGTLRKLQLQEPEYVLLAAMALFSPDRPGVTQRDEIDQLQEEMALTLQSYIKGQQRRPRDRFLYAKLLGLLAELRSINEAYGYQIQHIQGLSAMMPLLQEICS
Chain of Luciferin 4-monooxygenase (Photinus pyralis) (P08659 whole entry, looked up): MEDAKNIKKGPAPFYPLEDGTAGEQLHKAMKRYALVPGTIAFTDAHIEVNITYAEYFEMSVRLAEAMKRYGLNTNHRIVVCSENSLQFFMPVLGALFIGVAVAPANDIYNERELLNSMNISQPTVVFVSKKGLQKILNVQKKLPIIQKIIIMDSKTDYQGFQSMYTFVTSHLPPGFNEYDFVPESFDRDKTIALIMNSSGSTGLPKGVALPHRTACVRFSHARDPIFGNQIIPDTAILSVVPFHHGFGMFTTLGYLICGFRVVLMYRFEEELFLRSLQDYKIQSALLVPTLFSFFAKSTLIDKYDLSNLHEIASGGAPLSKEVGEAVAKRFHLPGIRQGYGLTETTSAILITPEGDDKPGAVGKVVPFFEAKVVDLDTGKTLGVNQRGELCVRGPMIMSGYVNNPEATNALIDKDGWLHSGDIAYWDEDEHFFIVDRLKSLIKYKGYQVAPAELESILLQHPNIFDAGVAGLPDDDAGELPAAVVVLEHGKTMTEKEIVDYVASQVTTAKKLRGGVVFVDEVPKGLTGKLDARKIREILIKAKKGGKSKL

Turning to `O=C(O)c1cccc(C[C@@H]2COc3ccc(OCc4nc5cc(F)ccc5s4)cc3[C@@H]2O)c1`, the Potency entry in [1], in experiment [2], in experiment [3], in experiment [4], in experiment [5] and in experiment [6] was “inactive” throughout. For the same compound, the Potency result in experiment [7], in experiment [8] and in experiment [9] was “inactive” throughout.
As to `O=C(O)CCCc1c[nH]c2ccccc12`, the Potency entry in experiment [1], in experiment [2], in experiment [4], in [5], in experiment [6] and in experiment [9] was “inactive” in each case. Also, the Potency result in experiment [10] and in [11] was “inactive” each time.
On to `CCCCCCCC/C=C/C(=O)O`, for which the Potency result in experiment [1], in [2], in experiment [3], in experiment [4], in experiment [6] and in experiment [9] was “inactive” each time.
Turning to `COc1ccc(-c2cc(C(F)F)nn2-c2ccc(S(N)(=O)=O)cc2)cc1F`, the Potency entry in [1], in experiment [12], in experiment [3], in experiment [4], in [5] and in [6] was “inactive” throughout. In addition, the Potency entry in [7], in experiment [9], in [10] and in experiment [11] was “inactive” each time.
As for `O[C@@H](CNC[C@H](O)[C@H]1CCc2cc(F)ccc2O1)[C@@H]1CCc2cc(F)ccc2O1`, the Potency in experiment [1] is 19 µM (active); in experiment [13], 29.8 µM (active); in [3] it was 29.8 µM (active); in experiment [10], 33.5 µM (active). Also, the Potency entry in experiment [4] and in [11] was “inactive” in each case.
For the compound `O=C(O)/C=C/c1ccc(O)c(O)c1`, the Potency result in experiment [2], in experiment [13], in experiment [12], in experiment [4], in [5] and in experiment [6] was “inactive” each time. Also, the Potency entry in experiment [7], in experiment [8] and in experiment [9] was “inactive” throughout. In addition, the result in experiment [14] and in [15] was inactive.
On to `COc1cc(OC)c2ccc(=O)oc2c1`, for which the Potency result in experiment [1], in [2], in experiment [4], in experiment [5], in [6] and in experiment [7] was “inactive” in each case.
For `CCCCCCCC(=O)Oc1c(Br)cc(C#N)cc1Br`, the Potency result in [2], in experiment [4], in experiment [6], in [7], in experiment [9] and in experiment [11] was “inactive” each time. For the same compound, in experiment [10], the Potency is 43.1 µM (active).
For the compound `O=C(/C=C/c1ccc([N+](=O)[O-])cc1)c1ccccc1`, the Potency result in experiment [2] and in [13] was “inactive” each time. For the same compound, the Potency in experiment [12] was 30.7 µM (active); in experiment [3] it was 54.6 µM (active); in experiment [4] it was 1.13 µM (active); in experiment [6], 68.7 µM (active).
With `CC1=C2[C@@H]([C@H](C)CC[C@H]2/C=C(\C)C(=O)O)[C@H](O)C1`, the Potency result in experiment [1], in experiment [2], in [3], in experiment [4], in experiment [5] and in experiment [6] was “inactive” each time. In addition, the Potency result in [7] and in experiment [8] was “inactive” throughout.
Turning to `Nc1cccc2c(N)cccc12`, the Potency entry in experiment [2], in experiment [13] and in experiment [7] was “inactive” throughout. The Potency is 19.3 µM (active) in experiment [12], 39.9 µM (active) in experiment [4], 24.3 µM (active) in experiment [5] and 24.3 µM (active) in experiment [6]. The compound was classed as inactive in [14] and in [15].
For the compound `CC(=O)c1ccc[nH]1`, the Potency entry in experiment [2], in experiment [13], in experiment [12], in experiment [3], in [4] and in experiment [5] was “inactive” in each case. For the same compound, the Potency entry in [6] and in experiment [9] was “inactive” each time.
For `CO[C@@H]1[C@@H](OC)[C@H](C)[C@@](O)(CC(=O)O)O[C@H]1[C@H](C)[C@H]1O[C@@]2(CC[C@@](C)([C@H]3CC[C@@](C)([C@@H]4O[C@@H]([C@H]5O[C@](C)(O)[C@H](C)C[C@@H]5C)C[C@@H]4OC4C[C@H](OC)[C@@H](OC)[C@H](C)O4)O3)O2)C[C@H](O)[C@H]1C` (stereo not given in full), the Potency in experiment [3] is 0.944 µM (active); in experiment [5], 5.31 µM (active); in experiment [6], 4.73 µM (active); in [7], 9.44 µM (active); in [9] it was 0.75 µM (active). In experiment [4], the Potency entry was “inactive”.
